Test results from publication PMC5540273 (PLoS ONE, 2017).

Assays:
Conditions in all cases: concentration: 1 μM, replicates: in singlicate; n = 1
[1] = tested on: RIPK2
[2] = tested on: RIPK4
[3] = tested on: RIPK5
[4] = tested on: ROCK1
[5] = tested on: ROCK2
[6] = tested on: ROS1
[7] = tested on: RPS6KA4(Kin.Dom.1-N-terminal)
[8] = tested on: RPS6KA4(Kin.Dom.2-C-terminal)
[9] = tested on: RPS6KA5(Kin.Dom.1-N-terminal)
[10] = tested on: RPS6KA5(Kin.Dom.2-C-terminal)
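Note: KINOMEscan kinase panel screen.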

| Structure (SMILES) | %Inh [1] | %Inh [2] | %Inh [3] | %Inh [4] | %Inh [5] | %Inh [6] | %Inh [7] | %Inh [8] | %Inh [9] | %Inh [10] |
| --- | --- | --- | --- | --- | --- | --- | --- | --- | --- | --- |
| COc1cc(Nc2nccc(N3CCC(NC(=O)C(C)c4ccc(Cl)cc4)C3)n2)cc(OC)c1OC (centres unmarked) [GSK1379757] | 0% | 0% | 16% | 0% | 0% | 31% | 0% | 0% | 0% | 0% |
| CCS(=O)c1ccc(-c2coc3ccc(-c4nnc(C)o4)cc23)cc1 (centres unmarked) | 0% | 7% | 0% | 0% | 28% | 15% | 24% | 11% | 2% | 0% |
| Cc1cccc(-c2nc(Nc3ccc4c(cnn4C)c3)c3ccccc3n2)n1 [GW876731] | 0% | 10% | 0% | 41% | 0% | 12% | 12% | 0% | 0% | 0% |
| COc1cc2ncn(-c3cc(OCc4ccncc4Br)c(C(N)=O)s3)c2cc1OC [GW854278] | 26% | 0% | 9% | 11% | 0% | 6% | 2% | 0% | 0% | 7% |
| CCCNC(=O)Nc1ccc(Oc2ncnc3ccn(C)c23)cc1 | 0% | 13% | 34% | 0% | 6% | 0% | 0% | 0% | 23% | 6% |
| COc1cccc(-n2cnc3c(N)ncnc32)c1 [SKF-97416] | 1% | 43% | 18% | 66% | 60% | 0% | 19% | 7% | 0% | 0% |
| Nc1nc(-c2ccccc2F)c(-c2ccnc3ccccc23)s1 [GW560459] | 98% | 0% | 0% | 14% | 24% | 4% | 3% | 0% | 10% | 1% |
| CCc1nc(-c2cccc(C)c2)c(-c2ccncc2)s1 | 76% | 7% | 0% | 0% | 0% | 11% | 2% | 0% | 0% | 18% |
| COc1cccc(C2=C(N(C)c3ccccc3)C(=O)NC2=O)c1 [SB-334865] | 17% | 19% | 0% | 0% | 12% | 0% | 8% | 0% | 20% | 0% |
| O=C(NCc1cccs1)c1cc(C(=O)c2c(Cl)cccc2Cl)c[nH]1 [GW823670] | 8% | 0% | 0% | 45% | 0% | 0% | 22% | 0% | 0% | 15% |
| Nc1ncnc2c1ncn2-c1cccc(F)c1 [SKF-97560] | 100% | 29% | 26% | 38% | 28% | 4% | 0% | 45% | 0% | 3% |
| COc1ccc(-c2coc3ccc(-c4nnc(SCc5cccc(C#N)c5)o4)cc23)cc1 | 12% | 16% | 12% | 0% | 24% | 18% | 0% | 13% | 29% | 0% |
| COc1ccc(Nc2nccc(N3CCC(NS(=O)(=O)c4ccc(NC(C)=O)cc4)C3)n2)cc1 (centres unmarked) [GSK1379729] | 100% | 0% | 0% | 36% | 18% | 3% | 0% | 0% | 27% | 0% |
| OCCCNc1nccc(-c2c(-c3cccc(C(F)(F)F)c3)nn3cc(C(F)(F)F)ccc23)n1 [GW630813] | 14% | 0% | 0% | 11% | 24% | 0% | 0% | 0% | 0% | 16% |
| COc1cc2ncn(-c3cc(OCc4ccc(S(C)(=O)=O)cc4)c(C(N)=O)s3)c2cc1OC [GW869979] | 0% | 35% | 3% | 45% | 32% | 0% | 0% | 38% | 0% | 14% |
| O=C(Nc1n[nH]c2nc(-c3ccccc3)c(Br)cc12)C1CC1 [SB-708998] | 5% | 0% | 0% | 7% | 0% | 0% | 4% | 0% | 28% | 0% |
| O=C(Nc1ccc2c(c1)OCO2)NC1CCN(c2ccnc(NCc3ccc(F)cc3)n2)CC1 [GSK1379859] | 10% | 0% | 10% | 74% | 47% | 0% | 13% | 0% | 9% | 0% |
